Consider four compounds from PubChem BioAssay.

Assay [1] can be described thus: yeast TOR pathway RPL19A-GFP modulators, primary screen, cell-based, S. cerevisiae, multiplex flow cytometry (AID 1862; in the data active means percent of DMSO control GFP below about 86%;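 further: lower values mimic rapamycin by blocking the RPL19A rise seen in DMSO cells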). The settings on record: S. cerevisiae RPL19A-GFP strain, flow cytometry fluorescence, 3 h; at 10 µM; stronger effect = lower value.
Assay [2] in a line: modulators of MEP2-GFP levels in yeast, primary screen, S. cerevisiae, multiplex flow cytometry (AID 1867;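 active means GFP response, as percent of the DMSO control, above the screen-wide mean plus 3 SD, about 139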;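 further: median GFP channel fluorescence of barcode-gated MEP2-GFP cells measured by flow cytometry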). To be noted: S. cerevisiae MEP2-GFP strain, 3 h, at 10 µM, stronger effect = higher value, 100% means same as DMSO wells. For orientation: Flow cytometry measures light scatter and fluorescence of single cells or particles in a stream.
Assay [3] in a line: modulators of CIT2-GFP expression in yeast, primary screen, S. cerevisiae, GFP fusion, multiplex flow cytometry (AID 1870;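 active means percent response above a set limit, the screen-wide mean plus 3 SD, cut at about 130% in these data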;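 further: barcoded CIT2-GFP strain pooled with four other GFP strains with rapamycin as positive control; median GFP fluorescence per well over plate mean of DMSO wells so 100% = DMSO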). The settings on record: 3 h, at 10 µM, stronger effect = higher value.
Assay [4] can be described thus: modulators of LAP4-GFP expression in yeast, primary screen, S. cerevisiae, multiplex flow cytometry (AID 1873). The settings on record: 3 h, at 10 µM, stronger effect = higher value.
Assay [5] can be described thus: modulators of AGP1-GFP expression in yeast TOR pathway, primary screen, cell-based, multiplex flow cytometry, S. cerevisiae (AID 1887;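 active means GFP signal above the screen-wide mean plus 3 SD, that is over about 124.5% of the solvent control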;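 further: AGP1-GFP fusion strain of S. cerevisiae within a five-strain barcoded multiplex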). To be noted: 3 h, at 10 µM, stronger effect = higher value.
A short description of assay [6]: inhibitors of CD8+ T cell-vesicle binding, pilot screen, LFA-1/ICAM-1 modulator project, MLPCN validation set, flow cytometry (AID 2523;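 active means response below a set limit, under 55% cells CD8-positive and vesicle-bound, and CD8 cells' 90th-percentile brightness under 279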;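 on vesicle binding response: mean PE anti-B7-1 fluorescence of CD8+ cells relative to row control; 100% = QL9-loaded vesicles with DMSO vehicle in the same plate row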). To be noted: 2C mouse CD8+ T cells, at 7 µM, stronger effect = lower value; double positive events: measured here: CD8+/vesicle+ event percentage.
Assay [7] concerns the target Integrin beta-1 (Homo sapiens) + Integrin alpha-4 (Homo sapiens) (UniProt P13612+P05556). The assay is described as follows: inhibition of HUTS-21 binding to VLA-4, pilot screen, VLA-4 allosteric modulator project, U937 cells, HUTS-21 mAb, flow cytometry, validation set (AID 2674;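 active means inhibition above 50%, about 3 SD of the validation set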;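 further: antibody binding induced by the VLA-4 ligand LDV present at three times its Kd; 0% = LDV ligand with antibody and no compound and 100% = antibody without LDV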). The settings on record: HUTS-21 LIBS mAb binding, at 6.7 µM, stronger effect = higher value, binding induced by LDV ligand.

A short description of assay [8]: superoxide lowering in aged yeast cells, pilot screen, validation compound set (AID 2706;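 active means superoxide response below 65% of plate, a cut near 3 SD across the whole screen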;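 further: yeast exposed to compound for one week at 30 degrees C before staining; 100% = mean of all compound wells on the same plate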). The settings on record: S. cerevisiae aging, superoxide DHE fluorescence; at 10 µM; stronger effect = lower value.
Assay [9] addresses Beta-adrenergic receptor kinase 1 (Homo sapiens) (UniProt P25098). The assay is described as follows: GRK2 binders displacing RNA aptamer, biochemical, validation, human GRK2, bead flow cytometry (AID 488806;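 active means aptamer binding inhibition above 30%, about 3 SD of noise from non-fluorescent compounds; inactive means inhibition at or below 30%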). To be noted: bead-bound GRK2, FAM-aptamer displacement, at 10 µM, stronger effect = higher value.
For assay [10], the target named is Beta-2 adrenergic receptor (Homo sapiens) (UniProt P07550). The assay can be described thus: beta2AR agonists driving receptor internalization, pilot screen, cell-based, FAP fluorogen, flow cytometry, validation set (AID 504459;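 active means percent response above 42, roughly 3 SD of non-fluorescent test compounds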;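 further: agonist-driven loss of surface beta2AR via internalization measured by FAP dye flow cytometry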). To be noted: Am2.2-beta2AR cells, FAP surface receptor flow cytometry; at 10 µM; stronger effect = higher value.
Assay [11] addresses AP-2 complex subunit beta (Homo sapiens) (UniProt P63010). The assay can be described thus: inhibitors of arrestin peptide binding to AP2, pilot screen, biochemical, validation set, GST-AP2 beads, flow cytometry (AID 504541;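 active means inhibition above 54%, about 3 SD of non-fluorescent compounds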;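 further: AP2 carries R879A mutation and is captured from E. coli lysate; bead-bound FITC arrestin peptide fluorescence measuring arrestin peptide binding to AP2; 0% = DMSO wells and 100% = excess unlabeled arrestin peptide control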). To be noted: FITC arrestin peptide, at 10 µM, stronger effect = higher value, AP2 beta2 appendage fragment, R879A mutant.
A short description of assay [12]: yeast V-ATPase proton transport modulators, S. cerevisiae, pHLuorin, HTS validation (AID 504600; in the data active means response above about 15%;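 further: plate controls were DMSO for no effect and reference compound for full effect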). To be noted: S. cerevisiae pHLuorin cytosolic pH, at 10 µM, stronger effect = higher value.
The test system of assay [13] is anti-desmoglein-3 scFv antibody binding to human DSG3. The assay is described as follows: inhibitors of anti-DSG3 scFv binding to DSG3, pilot screen, biochemical, validation compound set, bead-based, flow cytometry (AID 588368;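 active means binding below the plate cutoff, the plate median minus 3 SD, with a reading above zero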;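 further: signal is the median channel fluorescence of bead-bound GFP antibody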). To be noted: Protein G beads, DSG3-Fc, scFv-GFP binding, at 10 µM, stronger effect = lower value.
A short description of assay [14]: inhibitors of fungal efflux pumps CDR1, CDR2, MDR1, pilot screen, validation compound set, multiplex, phenotypic (AID 588506;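 active means efflux inhibition above 0.42, the validation set average plus 4 SD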;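 further: Nile Red retained in cells so higher fluorescence means more efflux inhibition; 0 = negative control wells and 1 = enniatin B 25 µM full block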). The settings on record: S. cerevisiae pump-expressing triplex, Nile Red efflux flow cytometry; at 10 µM; stronger effect = higher value; the pumps come from Candida albicans.
Assay [15] addresses ATP-binding cassette sub-family B member 6 (Homo sapiens) (UniProt Q9NP58). The assay can be described thus: ABCB6 transporter inhibitors, pilot screen, K562-ABCB6 cells, flow cytometry, validation set (AID 588550;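 active means inhibition above the screen-wide mean plus 3 SD, about 51%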;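 further: 0% = DMSO wells and 100% = benzethonium chloride 70 µM positive control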). To be noted: K562-ABCB6 porphyrin accumulation, 1 h, at 10 µM, stronger effect = higher value.
A short description of assay [16]: promoters of myeloid differentiation in arrested cells, primary screen, cell-based, GFP/MAC1 double positive, flow cytometry, validation set (AID 588685;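 active means differentiation response of at least 50%, scaled between solvent and reference control, from cells with both markers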;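 further: compound exposure lasts four days before antibody staining and flow analysis; 0% = DMSO wells and 100% = 5 µM fulvestrant positive control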). To be noted: ER-HoxA9 marrow cells, stronger effect = higher value, normalized: vehicle 0, fulvestrant 100.

Structures are written as SMILES. Records with an inconclusive call do not appear. Calls of active or inactive are those of the source.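 How the source made its calls, unless noted: active means GFP signal, as percent of the solvent control, above the screen mean plus 3 SD, about 149; inconclusive means no reading because the compound's own fluorescence upset strain identification; inactive means the rest.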

Sequence of Integrin beta-1 (Homo sapiens) + Integrin alpha-4 (Homo sapiens) (P05556 whole entry, looked up): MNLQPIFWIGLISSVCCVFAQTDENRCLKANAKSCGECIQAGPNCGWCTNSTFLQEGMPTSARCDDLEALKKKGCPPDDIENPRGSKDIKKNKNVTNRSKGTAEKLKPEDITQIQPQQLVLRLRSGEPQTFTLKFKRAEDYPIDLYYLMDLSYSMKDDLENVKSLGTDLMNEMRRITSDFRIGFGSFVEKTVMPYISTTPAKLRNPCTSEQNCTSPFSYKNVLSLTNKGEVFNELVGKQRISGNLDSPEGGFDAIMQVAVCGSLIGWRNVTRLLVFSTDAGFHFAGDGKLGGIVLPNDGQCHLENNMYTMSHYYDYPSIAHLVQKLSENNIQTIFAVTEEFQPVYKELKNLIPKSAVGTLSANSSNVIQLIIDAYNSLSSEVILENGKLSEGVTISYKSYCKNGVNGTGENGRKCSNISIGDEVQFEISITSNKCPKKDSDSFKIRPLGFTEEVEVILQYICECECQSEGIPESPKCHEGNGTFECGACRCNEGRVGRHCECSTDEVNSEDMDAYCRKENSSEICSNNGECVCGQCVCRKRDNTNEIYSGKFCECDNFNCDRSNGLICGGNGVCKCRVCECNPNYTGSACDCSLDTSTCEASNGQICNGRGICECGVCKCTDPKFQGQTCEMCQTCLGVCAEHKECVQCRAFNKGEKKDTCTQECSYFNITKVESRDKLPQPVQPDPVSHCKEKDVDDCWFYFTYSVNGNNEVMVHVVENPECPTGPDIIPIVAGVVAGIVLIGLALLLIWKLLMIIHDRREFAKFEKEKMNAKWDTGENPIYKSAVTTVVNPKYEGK
Sequence of Integrin beta-1 (Homo sapiens) + Integrin alpha-4 (Homo sapiens) (P13612 whole entry, looked up): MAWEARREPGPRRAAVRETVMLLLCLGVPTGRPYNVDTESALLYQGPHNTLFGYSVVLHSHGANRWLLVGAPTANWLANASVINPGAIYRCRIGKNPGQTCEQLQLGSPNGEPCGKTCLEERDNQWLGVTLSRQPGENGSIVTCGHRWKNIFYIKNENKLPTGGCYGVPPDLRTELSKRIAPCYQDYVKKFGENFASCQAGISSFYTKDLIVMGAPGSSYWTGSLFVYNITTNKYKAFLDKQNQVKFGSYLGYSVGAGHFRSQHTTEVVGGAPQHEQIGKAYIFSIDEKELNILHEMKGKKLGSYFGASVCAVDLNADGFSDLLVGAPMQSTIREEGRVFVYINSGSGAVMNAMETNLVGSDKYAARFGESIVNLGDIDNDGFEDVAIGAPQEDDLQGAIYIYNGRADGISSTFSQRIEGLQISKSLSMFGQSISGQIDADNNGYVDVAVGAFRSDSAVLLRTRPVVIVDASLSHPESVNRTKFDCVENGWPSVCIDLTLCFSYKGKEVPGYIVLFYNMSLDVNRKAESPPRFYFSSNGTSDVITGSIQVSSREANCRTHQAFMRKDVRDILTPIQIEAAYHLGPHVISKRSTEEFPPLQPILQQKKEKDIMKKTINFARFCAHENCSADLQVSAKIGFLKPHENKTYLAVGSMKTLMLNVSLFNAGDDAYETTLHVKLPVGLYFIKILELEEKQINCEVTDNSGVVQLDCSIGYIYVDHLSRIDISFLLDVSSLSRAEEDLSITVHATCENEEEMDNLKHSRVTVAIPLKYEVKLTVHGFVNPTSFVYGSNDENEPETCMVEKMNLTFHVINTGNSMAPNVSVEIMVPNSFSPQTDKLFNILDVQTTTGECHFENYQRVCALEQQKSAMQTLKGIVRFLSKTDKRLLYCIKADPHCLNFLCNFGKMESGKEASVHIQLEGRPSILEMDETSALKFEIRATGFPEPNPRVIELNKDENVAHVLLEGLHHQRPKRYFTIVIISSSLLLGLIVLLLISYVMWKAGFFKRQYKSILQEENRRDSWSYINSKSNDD
Sequence of ATP-binding cassette sub-family B member 6 (Homo sapiens) (Q9NP58 whole entry, looked up): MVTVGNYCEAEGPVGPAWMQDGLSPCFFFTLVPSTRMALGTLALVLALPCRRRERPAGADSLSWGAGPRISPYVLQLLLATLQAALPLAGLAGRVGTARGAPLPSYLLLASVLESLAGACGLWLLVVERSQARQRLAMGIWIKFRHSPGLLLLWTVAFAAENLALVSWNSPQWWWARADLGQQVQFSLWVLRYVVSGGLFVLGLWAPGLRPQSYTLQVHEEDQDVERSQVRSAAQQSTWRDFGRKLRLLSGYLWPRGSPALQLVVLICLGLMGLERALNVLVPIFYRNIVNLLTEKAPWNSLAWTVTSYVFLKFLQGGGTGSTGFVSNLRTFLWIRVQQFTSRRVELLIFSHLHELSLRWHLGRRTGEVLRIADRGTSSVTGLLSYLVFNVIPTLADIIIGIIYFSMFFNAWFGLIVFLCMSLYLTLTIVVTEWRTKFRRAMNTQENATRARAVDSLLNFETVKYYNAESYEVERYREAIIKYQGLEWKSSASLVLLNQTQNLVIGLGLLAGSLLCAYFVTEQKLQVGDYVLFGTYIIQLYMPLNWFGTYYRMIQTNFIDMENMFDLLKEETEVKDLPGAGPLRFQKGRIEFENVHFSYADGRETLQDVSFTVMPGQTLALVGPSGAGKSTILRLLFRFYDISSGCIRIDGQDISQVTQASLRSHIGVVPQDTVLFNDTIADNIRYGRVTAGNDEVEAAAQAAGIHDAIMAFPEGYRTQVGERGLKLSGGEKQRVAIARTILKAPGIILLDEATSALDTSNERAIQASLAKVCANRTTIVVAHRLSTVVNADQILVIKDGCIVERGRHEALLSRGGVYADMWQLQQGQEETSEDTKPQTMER
Sequence of AP-2 complex subunit beta (Homo sapiens) (P63010 whole entry, looked up, the tested form may be a part, one chain of several): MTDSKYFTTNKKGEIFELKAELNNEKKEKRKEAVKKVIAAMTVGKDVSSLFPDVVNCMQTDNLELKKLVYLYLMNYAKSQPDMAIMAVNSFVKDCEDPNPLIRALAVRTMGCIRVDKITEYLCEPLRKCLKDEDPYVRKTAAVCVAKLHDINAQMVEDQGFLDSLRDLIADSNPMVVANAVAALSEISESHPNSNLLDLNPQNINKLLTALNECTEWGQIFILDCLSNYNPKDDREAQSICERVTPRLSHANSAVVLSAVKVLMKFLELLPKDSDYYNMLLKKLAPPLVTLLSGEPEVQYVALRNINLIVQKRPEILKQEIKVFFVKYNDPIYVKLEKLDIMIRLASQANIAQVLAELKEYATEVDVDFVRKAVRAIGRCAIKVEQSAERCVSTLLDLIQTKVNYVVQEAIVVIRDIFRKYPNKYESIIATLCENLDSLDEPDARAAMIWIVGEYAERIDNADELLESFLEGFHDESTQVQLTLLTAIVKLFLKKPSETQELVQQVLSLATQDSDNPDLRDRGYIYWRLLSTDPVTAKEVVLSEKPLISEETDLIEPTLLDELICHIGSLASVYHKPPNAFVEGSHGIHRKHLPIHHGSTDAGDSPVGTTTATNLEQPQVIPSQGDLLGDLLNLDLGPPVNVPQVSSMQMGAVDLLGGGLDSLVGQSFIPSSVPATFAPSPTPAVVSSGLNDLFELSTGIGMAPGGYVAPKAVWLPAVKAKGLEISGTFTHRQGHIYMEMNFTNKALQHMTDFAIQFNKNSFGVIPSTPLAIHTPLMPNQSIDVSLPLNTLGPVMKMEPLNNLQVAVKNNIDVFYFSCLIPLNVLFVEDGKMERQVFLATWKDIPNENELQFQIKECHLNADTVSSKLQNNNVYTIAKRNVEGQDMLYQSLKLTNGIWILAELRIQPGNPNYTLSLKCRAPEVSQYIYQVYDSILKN
Sequence of Beta-adrenergic receptor kinase 1 (Homo sapiens) (P25098 whole entry, looked up): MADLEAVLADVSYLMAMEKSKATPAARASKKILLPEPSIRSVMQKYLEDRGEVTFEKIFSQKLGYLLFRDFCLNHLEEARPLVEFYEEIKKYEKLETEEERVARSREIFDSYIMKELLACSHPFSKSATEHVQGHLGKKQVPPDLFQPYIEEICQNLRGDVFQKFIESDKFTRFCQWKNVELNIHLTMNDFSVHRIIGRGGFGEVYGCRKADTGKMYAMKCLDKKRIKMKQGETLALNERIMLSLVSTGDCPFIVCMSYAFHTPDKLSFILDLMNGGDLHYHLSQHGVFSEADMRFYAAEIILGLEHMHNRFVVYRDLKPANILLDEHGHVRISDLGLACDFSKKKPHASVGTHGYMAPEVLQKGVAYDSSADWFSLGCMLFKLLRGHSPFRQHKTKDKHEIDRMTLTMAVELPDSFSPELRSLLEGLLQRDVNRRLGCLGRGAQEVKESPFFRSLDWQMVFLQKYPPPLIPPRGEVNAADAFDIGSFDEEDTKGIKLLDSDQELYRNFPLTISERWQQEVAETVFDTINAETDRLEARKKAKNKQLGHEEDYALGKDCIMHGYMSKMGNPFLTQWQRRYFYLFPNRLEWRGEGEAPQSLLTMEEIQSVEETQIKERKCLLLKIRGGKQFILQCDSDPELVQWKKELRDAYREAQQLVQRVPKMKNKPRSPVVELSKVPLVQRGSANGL
Sequence of Beta-2 adrenergic receptor (Homo sapiens) (P07550 whole entry, looked up): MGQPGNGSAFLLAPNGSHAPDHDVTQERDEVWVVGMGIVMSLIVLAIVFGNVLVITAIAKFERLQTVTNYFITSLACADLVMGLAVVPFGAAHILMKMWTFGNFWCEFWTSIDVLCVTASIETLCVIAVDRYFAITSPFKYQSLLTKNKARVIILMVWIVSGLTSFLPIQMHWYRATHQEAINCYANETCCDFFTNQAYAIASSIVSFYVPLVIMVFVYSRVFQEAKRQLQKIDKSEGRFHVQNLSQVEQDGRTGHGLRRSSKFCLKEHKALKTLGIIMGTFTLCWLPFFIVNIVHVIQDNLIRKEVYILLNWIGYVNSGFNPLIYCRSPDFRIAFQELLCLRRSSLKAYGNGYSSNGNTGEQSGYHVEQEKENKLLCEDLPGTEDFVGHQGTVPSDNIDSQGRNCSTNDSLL

`Cc1cc(NS(=O)(=O)c2ccc(N)cc2)no1`: the percent of DMSO control GFP in assay [1] was 103% (inactive). In addition, the GFP response vs DMSO in assay [2] is 98.7% (inactive); in assay [4], 102% (inactive). Besides, the percent response of DMSO control in assay [3] is 107% (inactive). For the same compound, the GFP response, % of DMSO in assay [5] was 113% (inactive). Further, in [6], the double positive events was determined as 63.3%. Besides, the vesicle binding response in assay [6] is 121% (inactive). Besides, the results for the inhibition in assay [7], in [11] and in assay [15] were 15% (inactive), -2.38% (inactive) and 4% (inactive), respectively. Moreover, the superoxide response (% of plate) in [8] is 99.6% (inactive). Besides, the aptamer binding inhibition in [9] was -1% (inactive). The response in assay [10] was 5.64% (inactive); in assay [12] it was -1.68% (inactive). The binding (% of control) in [13] is 99.2% (inactive). Also, the efflux inhibition (fraction of control) in [14] is -0.16 (inactive). In [16], the differentiation response is -11.9% (inactive).

On to `O=C(/C=C/c1ccccc1)NC(=O)c1ccccc1O`, for which, in [1], the percent of DMSO control GFP was 106% (inactive). Besides, the results for the GFP response vs DMSO in assay [2] and in [4] were 104% (inactive) and 121% (inactive), respectively. Further, the percent response of DMSO control in assay [3] was 104% (inactive). The GFP response, % of DMSO in [5] is 94.2% (inactive). The compound further displayed a double positive events in assay [6] of 59.9%. Besides, the vesicle binding response in assay [6] is 128% (inactive). Moreover, the inhibition in assay [7] is 4.27% (inactive); in assay [11], 15.2% (inactive); in assay [15], 0% (inactive). Further, the superoxide response (% of plate) in assay [8] is 111% (inactive). In [9], the aptamer binding inhibition was -4% (inactive). The response in assay [10] was 5.9% (inactive); in assay [12], -7.97% (inactive). The binding (% of control) in assay [13] was 102% (inactive). The efflux inhibition (fraction of control) in assay [14] is 0.07 (inactive). Besides, the differentiation response in [16] is -10.4% (inactive).

`COc1ccc(OC)c(S(=O)(=O)N2CCCc3ccccc32)c1`: the percent of DMSO control GFP in assay [1] was 101% (inactive). The GFP response vs DMSO was 104% (inactive) in assay [2] and 126% (inactive) in assay [4]. For the same compound, the percent response of DMSO control in assay [3] was 91.3% (inactive). Also, the GFP response, % of DMSO in [5] is 105% (inactive). Also, the double positive events in assay [6] turned out to be 58.6%. Moreover, the vesicle binding response in assay [6] was 124% (inactive). The figures for the inhibition in assay [7], in assay [11] and in assay [15] were 15% (inactive), 2.15% (inactive) and 24% (inactive), respectively. The superoxide response (% of plate) in assay [8] was 97.2% (inactive). Moreover, in assay [9], the aptamer binding inhibition is 5% (inactive). Also, the figures for the response in assay [10] and in assay [12] were 2.04% (inactive) and -1.7% (inactive), respectively. In addition, in assay [13], the binding (% of control) is 105% (inactive). Moreover, the efflux inhibition (fraction of control) in assay [14] is 0.18 (inactive). Further, in assay [16], the differentiation response was -8.96% (inactive).

For the compound `OCCOCCN1CCN(C(c2ccccc2)c2ccc(Cl)cc2)CC1` (stereo not drawn), in [1], the percent of DMSO control GFP was 90.4% (inactive). Also, the values for the GFP response vs DMSO in assay [2] and in [4] were 114% (inactive) and 77% (inactive), respectively. Also, the percent response of DMSO control in [3] was 95.2% (inactive). In [5], the GFP response, % of DMSO is 93.8% (inactive). The same compound showed a double positive events in assay [6] of 66.8%. The vesicle binding response in [6] is 218% (inactive). For the same compound, the figures for the inhibition in assay [7], in assay [11] and in [15] were -0.33% (inactive), 0.96% (inactive) and 12% (inactive), respectively. Also, the superoxide response (% of plate) in assay [8] was 95% (inactive). Moreover, in assay [9], the aptamer binding inhibition was 1% (inactive). Moreover, the response in assay [10] is 3.36% (inactive); in assay [12], 1.14% (inactive). Besides, in [13], the binding (% of control) was 110% (inactive). Moreover, in assay [14], the efflux inhibition (fraction of control) is -0.38 (inactive). Moreover, the differentiation response in assay [16] is -1.64% (inactive).

A word on the inhibition: it is the relative decrease from the control value, in per cent.
